In ChEMBL document CHEMBL3433997, “St. Jude Leishmania screening dataset” (2016):

Legend:
Assay type in all cases: functional
[1] = molecular target: Solute carrier family 2, facilitated glucose transporter member 1 (Homo sapiens) (UniProt P11166); test: ST_JUDE_LEISH: Cytotoxicity at 2uM final concentration against transgenic Leishmania Mexicana promastigotes LmGLUT1 that are glucose transport deficient and complemented with the human glucose transporter GLUT1. Activity is measured by DNA content using SYBR green in vitro
[2] = molecular target: Hexose transporter 1 (Plasmodium falciparum) (UniProt O97467); test: ST_JUDE_LEISH: Cytotoxicity at 2uM final concentration against transgenic Leishmania Mexicana promastigotes LmPfHT that are glucose transport deficient and complemented with the Plasmodium falciparum hexose transporter. Activity is measured by DNA content using SYBR green in vitro
[3] = molecular target: Glucose transporter (Leishmania mexicana) (UniProt O61059); test: ST_JUDE_LEISH: Cytotoxicity at 2uM final concentration against transgenic Leishmania Mexicana promastigotes LmGT2 that are glucose transport deficient and complemented with the L. Mexicana glucose transporter 2. Activity is measured by DNA content using SYBR green in vitro

Solute carrier family 2, facilitated glucose transporter member 1 (Homo sapiens), sequence (P11166 whole entry): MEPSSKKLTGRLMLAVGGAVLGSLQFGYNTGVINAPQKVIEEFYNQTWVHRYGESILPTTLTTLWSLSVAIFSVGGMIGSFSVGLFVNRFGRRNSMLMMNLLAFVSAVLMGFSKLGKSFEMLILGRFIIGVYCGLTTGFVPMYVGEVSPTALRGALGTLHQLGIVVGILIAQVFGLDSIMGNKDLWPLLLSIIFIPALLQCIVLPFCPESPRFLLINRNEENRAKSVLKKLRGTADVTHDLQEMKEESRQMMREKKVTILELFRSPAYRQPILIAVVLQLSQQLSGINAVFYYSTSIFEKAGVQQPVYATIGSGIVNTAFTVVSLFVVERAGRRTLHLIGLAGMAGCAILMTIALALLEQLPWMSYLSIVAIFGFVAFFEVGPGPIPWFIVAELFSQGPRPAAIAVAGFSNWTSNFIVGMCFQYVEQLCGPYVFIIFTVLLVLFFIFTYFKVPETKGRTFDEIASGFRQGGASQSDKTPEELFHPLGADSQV

`O=S(=O)(NCCN1CCCC1)c1ccc(-c2ccc(CNCc3ccc(F)cc3)cc2)cc1F` gave an inhibition [1] of 5.72%, an inhibition [2] of 5.82% and an inhibition [3] of 3.28%.

For `Cc1ccc(NC(=O)c2cccc(CN3CCCN(Cc4cccc(O)c4)CC3)c2)cc1C`, the inhibition [1] was 4.69%, the inhibition [2] was 3.38% and the inhibition [3] was 4.38%.

In the case of `Cc1nnsc1C(=O)Nc1ccc(-c2cccc(-c3nc4cc(C(F)(F)F)ccc4[nH]3)c2)cc1`, the inhibition [1] is reported as 0.51%, the inhibition [2] is reported as 0.86% and the inhibition [3] is reported as 4.55%.

`CC(=O)Oc1c(Cl)c(C)nc(C)c1-c1ccc(Oc2ccc(Cl)cc2)cc1` gave an inhibition [1] of 9.11%, an inhibition [2] of 9.67% and an inhibition [3] of 4.45%.

For `O=C1COc2ccc(S(=O)(=O)N3CCC[C@@H]3CCN3CCC(c4c[nH]c5cnccc45)CC3)cc2N1`, the inhibition [1] was 0.76%, the inhibition [2] was 0.68% and the inhibition [3] was 2.12%.

Compound `Cc1c(CN2CCC(N3CCC(C(=O)NC4CC4)CC3)CC2)[nH]c2c(Cl)cccc12` has an inhibition [1] of 9.37%, an inhibition [2] of 11.6% and an inhibition [3] of 9.75%.

`COC(=O)Nc1ccc(-c2ccc(C(=O)NC3CCN(C[C@H](O)c4ccnc5ccc(OC)cc45)CC3)cc2)c(C)c1` showed an inhibition [1] of 0.51%, an inhibition [2] of 0.01% and an inhibition [3] of -1.03%.

Compound `Cc1n[nH]c2ccc(-c3ccc4nccc(N5CCC(N)CC5)c4c3)cc12` has an inhibition [1] of -2.13%, an inhibition [2] of -0.1% and an inhibition [3] of -3.17%.

For `Cc1nn(CC(C)C)c2sc(C(=O)Nc3nc(-c4ccccn4)cs3)cc12`, the inhibition [1] was 3.49%, the inhibition [2] was 3.41% and the inhibition [3] was 2.33%.

Work on `CCOc1ccc2nc(C)cc(N/N=C/c3ccccc3[N+](=O)[O-])c2c1` yielded an inhibition [1] of 33.1%, an inhibition [2] of 26.4% and an inhibition [3] of 33.9%.

With `Cc1cn(CC(=O)Nc2cccc(-c3cccc(-c4nc5cccc(C)c5[nH]4)c3)c2)c(=O)[nH]c1=O` the inhibition [1] was 4.43%, the inhibition [2] was 3.47% and the inhibition [3] was 5.03%.

`Cc1cc(N)c2cc(NC(=O)/C=C/c3ccccc3Cl)ccc2n1` was tested, and the inhibition [1] was -4.75%, the inhibition [2] was 0.57% and the inhibition [3] was -0.21%.
